Sampled rows, rich in hits. Any-hit rate of the full collection: about 2.1%.
BaF3 parental: parental Ba/F3 cell viability inhibition, counter-screen for JAK2V617F inhibitor project, murine pro-B, CellTiter-Glo luminescence; AID 1486, 2009; inhibition, % at 5.6 µM; CellTiter-Glo ATP luminescence; 220,000 tested, 1.1% active;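 active = inhibition above a per-campaign cutoff, the mean inhibition of all tested compounds plus 3 SD, cut at about 27% in these data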;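 also: 0% = DMSO wells and 100% = JAK Inhibitor I control wells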
aSyn 5UTR inh: MLPCN primary screen, SNCA 5' untranslated region; alpha-synuclein 5'UTR reporter, inhibitor activity; inhibition, % (tested at 7.5 µM); 300,000 tested, 0.82% active; AID 1813, 2009; in the data active = inhibition above about 60%;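 also: H4 neuroglioblastoma cells stably carrying SNCA 5'UTR luciferase fusion; 0% = DMSO wells and 100% = positive control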
APP transl inh: inhibitors of APP translation via 5'UTR reporter, primary screen, APP 5'UTR luciferase, SH-SY5Y cells; SH-SY5Y APP 5'UTR-luciferase reporter, luminescence; 190,000 tested, 0.82% active; inhibition, % at 2 µM; AID 1285, 2008;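 active = inhibition above a set limit, derived from the sample mean plus 3 SD, cut at about 45% in these data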
Ba/F3 V617F tox: reduced viability of JAK2V617F-dependent Ba/F3 cells, primary screen, JAK2V617F inhibitor project, cell-based, Ba/F3 EpoR-JAK2V617F, luminescence. inhibition, % at 5.6 µM. AID 1446, 2008. ATP luminescence. 220,000 tested, 1.1% active;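 active = inhibition above the campaign mean plus 3 SD over all tested compounds, cut at about 24% in these data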;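 also: cytokine-independent growth of Ba/F3 cells driven by EpoR plus mutant JAK2; 0% = DMSO-treated cells and 100% = JAK inhibitor I control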
KLF5 inh: KLF5 expression inhibitors, primary screen, DLD-1 cells, luminescence; DLD-1 KLF5 promoter-luciferase reporter; inhibition, % at 5 µM; 290,000 tested, 0.23% active;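 active = inhibition above a per-plate limit of that plate's mean compound inhibition plus 3 SD, cut at about 60% in these data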;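 also: 0% = DMSO wells and 100% = LY294002 at 200 µM; higher means less KLF5 promoter-driven luciferase light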
IEC-6 tox: cytotoxicity in IEC-6 intestinal epithelial cells, primary screen, cytotoxicity control for KLF5 inhibitor project, cell-based, luminescence; IEC-6 cytotoxicity, luminescence viability; inhibition, % at 5 µM; 290,000 tested, 0.78% active; AID 1825, 2009; in the data active = inhibition above about 22%;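 also: 0% = plate median of test compound wells and 100% = cytotoxic reference compound wells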
* = called active by the depositor; nt = no result shown.

SMILES	BaF3 parental	aSyn 5UTR inh	APP transl inh	Ba/F3 V617F tox	KLF5 inh	IEC-6 tox
CCOC(=O)N1CCN(C(=O)c2ccc3c(c2)sc2nc(-c4ccccc4)cn23)CC1	7	-109	-82	2	-68	11
CC(Cn1cnc2ccccc21)C(=O)O (centres undefined)	4	29	56*	-4	-32	-3
CS(=O)(=O)N(CC(=O)N1CCCC1)Cc1ccc(Cl)c(Cl)c1	nt	16	nt	nt	-36	-3
C/C(N)=C(/C#N)C(=O)COC(=O)CCSc1ccccc1Cl	2	-6	81*	-3	-13	1
CCOc1ccc(-c2nc(CSCC(=O)N3CCN(c4cccc(OC)c4)CC3)c(C)o2)cc1	5	68*	nt	-4	-15	-2
COCCCC1CCN(C(=O)C2CCC(=O)N(CCc3cccc(F)c3)C2)CC1 (centres undefined)	nt	-6	nt	nt	-30	-4
CC(=O)Nc1nnc(S(=O)(=O)N2CCN(c3ccc(Cl)cc3[N+](=O)[O-])CC2)s1	nt	-2	nt	nt	-8	4
CCOc1ccc(NC(=S)Nc2ccccc2C2CC2)cc1	81*	-6	-6	1	-35	-1
COc1ccc(-c2oc3cccnc3c2C#CC2(O)CCCCC2)cc1	nt	8	nt	nt	-35	5
O=C(Nc1ccccn1)c1cc(-c2cccnc2)nc2ccc(Br)cc12	10	62*	18	5	-10	5
O=c1[nH]cnc2c1ncn2[C@@H]1O[C@H](CO)[C@@H](O)[C@H]1O	0	13	11	-3	-4	-4
CCn1c(O)c(N=Nc2ccc3ccccc3n2)c2ccccc21	0	-143	nt	-4	-18	2
Cc1ccc(-c2c[n+](CC(=O)c3cccs3)c3n2CCC3)cc1	62*	4	nt	33*	1	5
Cc1ccc(OCCn2c(NC(=O)c3ccco3)nc3ccccc32)cc1	6	67*	-9	-1	-16	-2
O=C(COc1ccccc1[N+](=O)[O-])N/N=C/C=C/c1ccco1	95*	-73	-15	3	-15	-5
O=C(Cn1ncc(Cl)c(Cl)c1=O)N1CCN(S(=O)(=O)c2ccc3ccccc3c2)CC1	2	30	94*	1	-10	10
COc1ccc(C)c2sc(N(CCCN(C)C)C(=O)c3ccc(S(=O)(=O)N4CCc5ccccc5C4)cc3)nc12	nt	91*	nt	nt	nt	nt
Oc1c(CN2CCCCC2)cc(COCc2ccccc2)c2cccnc12	99*	92*	85*	89*	48	2
Cc1cccc(-c2nnc3n2N=C(c2ccccc2)CS3)c1	4	63*	-6	-1	-16	1
O=c1ccc(C(F)(F)F)cn1Cc1cc(=O)n2ccsc2n1	4	-27	4	-3	4	-6
Oc1ccc(N=Nc2ccc3c(c2)OCCO3)c2cccnc12	2	104*	35	-1	-6	-7
O=[N+]([O-])c1cc(CN2CCN(c3cccc(C(F)(F)F)c3)CC2)c2cccnc2c1O	8	71*	65*	-2	14	-2
O=C(NCCN1CCOCC1)C(=O)c1c[nH]c2ccccc12	nt	10	nt	nt	-22	-8
CCCNC(=O)c1ccc2c(=O)c(O)c(-c3ccc(OC)cc3)[nH]c2c1	nt	88*	nt	nt	nt	nt
O=C(O)CCN1CCc2ccccc2C1c1ccncc1 (centres undefined)	nt	22	nt	nt	-4	1
SMILES	BaF3 parental	aSyn 5UTR inh	APP transl inh	Ba/F3 V617F tox	KLF5 inh	IEC-6 tox
COc1ccc(-c2ccc(-c3nnn(CC(C)=O)n3)cc2)cc1	6	-189	-87	0	-118	3
Fc1ccc2[nH]c3c(N4CCN(c5ccccc5)CC4)ncnc3c2c1	8	8	6	-3	-42	-8
O=C(Nc1cccc(Cl)c1)Nc1ccnc(-c2cccnc2)n1	0	25	56*	7	-8	-10
O=C1CCCc2nc3c(cc21)C(O)Oc1c-3ccc2ccccc12 (centres undefined)	6	-118	-157	-1	-6	-2
FC(F)Oc1ccc(-n2cc(-c3ccccc3)[n+]3c2CCCCC3)cc1	63*	-1	nt	65*	-9	-2
O=C(Nc1ccccc1N1CCOCC1)c1cccc(F)c1	5	10	-3	0	-15	-4
COC(=O)C1=C(C)NC(C)=C(C(=O)OC)C1c1ccccc1OCc1c(C)no[n+]1[O-]	35*	nt	-9	32*	-14	15
COc1ccccc1OCCNC(=O)C1CC(=O)N(c2ccc3c(c2)OCCO3)C1 (centres undefined)	nt	1	nt	nt	nt	nt
COc1ccc(C2C(C#N)=C(C)NC3=C2C(=O)c2ccccc23)cc1 (centres undefined)	1	8	5	-3	15	-4
C[N+]1(CN2C(=O)C3C4C=CC(C4)C3C2=O)CCCCC1 (centres undefined)	0	7	nt	-5	-6	1
NC(=O)C1CCN(C(=O)Cc2ccsc2)CC1	nt	7	nt	nt	-18	-2
O=C(COC(=O)CCc1c[nH]c2ccccc12)NC(c1ccccc1)c1ccccc1	76*	-20	13	0	-25	-5
CCN1CCN(CCCN(Cc2ccco2)C(=S)Nc2ccc(Cl)cc2)CC1	29*	-13	-14	36*	-6	-2
COc1cc(CCC(=O)Nc2ncc(C)s2)cc(OC)c1OC	nt	13	nt	nt	-5	2
COc1ccc(NC(=O)N2CCCC(C(=O)NCCc3ccccc3)C2)cc1 (centres undefined)	nt	-35	nt	nt	-55	-2
O=C(Cn1nc(CNc2ccc(Br)cc2)[n+]2c1CCCCC2)c1ccc([N+](=O)[O-])cc1	3	1	nt	1	4	3
COC(=O)CS(=O)(=O)c1nnc([C@H](Cc2ccccc2)NC(=O)OC(C)(C)C)o1	1	19	23	-3	-14	1
C=CCNC1=C(Cl)C(=O)c2ccccc2C1=O	1	2	-3	0	-26	27*
Cc1ccccc1C1c2[nH]c3ccccc3c2CCN1Cc1cccn1-c1ncccn1 (centres undefined)	32*	10	nt	2	3	7
O=C1c2cccc3c(Cl)ccc(c23)C(=O)N1O	5	10	-6	-2	-2	22*
COc1ccc(NS(=O)(=O)c2ccc(N3CCOCC3)c(NC(=O)C(C)C)c2)cc1	58*	-18	-25	40*	8	11
O=C(NCCCN1CCOCC1)C(=O)N/N=C/c1c2ccccc2cc2ccccc12	6	67*	18	0	-2	4
Cc1ccc(-c2nn3cnnc3c3ccccc23)cc1	82*	15	7	1	-10	3
CC1CN(S(=O)(=O)c2ccc(C(=O)Nc3nnc(-c4ccccn4)o3)cc2)CC(C)O1 (centres undefined)	-3	-11	-17	0	-11	-8
Nc1cc(F)ccc1N1CCCCCC1	57*	-5	2	39*	-25	-5
Cc1cc(N2CCCC(C(=O)Nc3cccc4ccccc34)C2)n2ncnc2n1 (centres undefined)	12	19	-7	4	-21	7

From PubChem BioAssay
